AmpC inh detg: AmpC beta-lactamase inhibition with detergent present. AmpC hydrolysis of nitrocefin, absorbance 480 nm, 0.01% Triton. Potency, µM (doses to about 114 µM), for inactives: top-dose activity change, negative = inhibition, hits mostly inhibitors. actives 0.041% (n = 370,000). AID 485294;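 also: 0% = no-compound wells and -100% = no-enzyme wells; nearly all actives have a fitted effect of over 25% in size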
Target sequence (P00811 whole entry, looked up): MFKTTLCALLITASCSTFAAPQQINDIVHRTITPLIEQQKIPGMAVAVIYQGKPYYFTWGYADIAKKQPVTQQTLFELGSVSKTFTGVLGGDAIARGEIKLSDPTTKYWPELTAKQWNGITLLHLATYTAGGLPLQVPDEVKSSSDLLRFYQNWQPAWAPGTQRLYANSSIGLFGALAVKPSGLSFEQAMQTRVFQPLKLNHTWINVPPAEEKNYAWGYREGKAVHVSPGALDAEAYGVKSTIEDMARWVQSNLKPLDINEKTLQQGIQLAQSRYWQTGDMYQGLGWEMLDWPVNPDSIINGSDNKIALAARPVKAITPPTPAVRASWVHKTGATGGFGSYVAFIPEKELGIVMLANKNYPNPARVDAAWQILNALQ
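20 mM phosphate pH 7.0 + 0.01% (detergent screen) or 0.0001% Triton X-100; 5.3 nM AmpC reagent; cpd preinc 15 min RT; nitrocefin (800 uM stock) to start; A480 q20 s × 4 min; Activity was normalised to no-enzyme and no-compound control wells.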
Pf growth 48h: P. falciparum growth inhibition at 48 hours (one generation); P. falciparum luciferase growth in erythrocytes, 48 h; Potency, µM (series often up to 28.7 µM), for the others: top-dose activity change, negative = inhibition, usual class: inhibitors; actives 5.9% (n = 310,000); AID 504832; also: % is scaled to controls: 0 for no effect and ±100 for the full control effect
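Firefly luciferase activity from engineered P. falciparum reports growth; inhibitors lower the luminescent signal. Cultures contained 2% hematocrit erythrocytes at 0.1% final parasitemia.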
Sm TGR inh: inhibitors of Schistosoma mansoni thioredoxin glutathione reductase; purified TGR, DTNB reduction, TNB absorbance 405 nm; actives 3% (n = 360,000); Potency, µM (doses to about 114 µM), without a hit: at the highest dose activity change, negative = inhibition, actives largely listed as inhibitors; AID 485364; Q962Y6; also: % is scaled to controls: 0 for no effect and ±100 for the full control effect; nearly all actives have a fitted effect of over 60% in size
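First, TGR (20 nM dispensed) and NADPH were mixed with compound. Second, a 15 min room-temperature incubation followed. Third, further NADPH and then DTNB were added to start the reaction. Finally, TNB absorbance was monitored kinetically.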
AmpC inh no detg: AmpC beta-lactamase inhibition without detergent; P00811; AmpC nitrocefin hydrolysis, absorbance 480 nm, 0.0001% Triton; Potency, µM (top dose mostly 57.1 µM), inactives show at the highest dose activity change, negative = inhibition, actives largely listed as inhibitors; actives 0.52% (n = 330,000); AID 485341;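 also: plate controls were no compound for no effect and no enzyme for full effect; nearly all actives have a fitted effect of over 20% in size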
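AmpC (5.3 nM in the dispensed reagent) in 20 mM phosphate pH 7.0 with 0.01% (detergent screen) or 0.0001% Triton X-100 was preincubated with compounds for 15 min at room temperature. Nitrocefin was then added from an 800 uM solution, and hydrolysis was followed at 480 nm.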
SARS PLpro yeast: blocks SARS-CoV papain-like protease in a yeast assay | S. cerevisiae expressing SARS-CoV PLpro, growth rescue | Potency, µM (highest dose often 32.9 µM), for the others: at the highest dose activity, positive = growth rescue, actives largely listed as activators | actives 0.19% (n = 330,000); calls by dose curve; also: 0% is about no effect; nearly all actives have a fitted effect of over 55% in size
Pf growth 96h: P. falciparum growth inhibition at 96 hour, primary screen for plastid delayed-death inhibitors; P. falciparum luciferase reporter growth, 96 h; Potency, µM (series often up to 28.7 µM), for the others: at the highest dose activity change, negative = inhibition, most hits filed as inhibitors; actives 6.9% (n = 320,000); AID 504834; also: % is scaled to controls: 0 for no effect and ±100 for the full control effect
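Parasite growth measured via integrated firefly luciferase reporter in P. falciparum. Infected erythrocytes at 2% hematocrit, 0.05% parasitemia final were treated 96 hours at 37 C under 5% CO2, and luminescence was read.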
* hit, by the source's call; ? = inconclusive; nt = no result shown; [ ] = another dose, or the depositor's remark. Compounds with a hit are over-represented: about 12% of the library has one in this group of screens. Unless noted, calls follow the shape of the dose curve; as a rule, active = well fitted curve in the direction sought with a large enough effect; inconclusive = small, poorly fitted or top-dose-only effect, or another doubt; inactive = no such curve, though single readings can be large; an effect the other way counts as inactive or inconclusive. Potency is read from the fitted curve at half-maximal effect.

SMILES | AmpC inh detg | Pf growth 48h | Sm TGR inh | AmpC inh no detg | SARS PLpro yeast | Pf growth 96h
O=C(/C=C/N1CCOCC1)c1coc2ccccc12 | -6% | 182% | 79µM* | -27% | -6% | 190%
COc1cccc(C2=CC(c3cccc(OC)c3OC(F)F)n3nnnc3N2)c1 (centres undefined) | ? | ? | -6% | -16% | 5% | 233%
CCOC(=O)c1[nH]c(C)c(CCC(=O)N2CCN(c3cc(C)ccc3C)CC2)c1C | -2% | nt | -8% | nt | nt | nt
CCOc1ccccc1NC(=O)CSc1nc2cc(OC)c(OC)cc2c2nc(CCn3c(C)nc4ccccc43)nn12 | 1% | nt | -5% | nt | nt | nt
CCC(C)Nc1nc2c(c(=O)n(C)c(=O)n2C)n1Cc1cccc(C)c1 (centres undefined) | -14% | 15µM* | -10% | 38% | 1% | 74%
O=C(O)CCC(=O)Nc1cccc(-c2nnc(-c3ccccc3)o2)c1 | 3% | 21% | 25µM* | -14% | 2% | ?
OC(CNCC(c1ccco1)N1CCCCC1)c1ccccc1 (centres undefined) | 0% | 1.3µM* | -4% | 1% | 5% | ?
Cc1ccnc(Sc2ccc([N+](=O)[O-])cn2)n1 | 4% | ? | -25% | -3% | 0% | 13µM*
COc1ccc(C(=O)N2CC3(CC(c4cccc(NC(=O)COc5ccc(Cl)cc5)c4)=NO3)C[C@@H]2C(N)=O)cc1 (some centres undefined) | -5% | 10µM* | -5% | 163% | 1% | 12µM*
Cc1ccc(CN(C(=O)c2ccco2)C2CCS(=O)(=O)C2)cc1 (centres undefined) | -2% | -3% | -4% | -3% | -4% | -17%
COC(=O)Cn1c(=NC(=O)c2ccc3c(c2)OCCO3)sc2ccccc21 | 13% | nt | 2% | nt | nt | nt
CCOC(=O)C=C(C(=O)OCC)C(=O)OCC | 3% | 0% | 1.6µM* | -3% | -1% | 11%
COC(=O)c1ccc(NC(=O)CSc2nc(=O)[nH]c3c2CCCC3)cc1 | 0% | nt | -20% | nt | nt | nt
CCOC(=O)C1(CCOc2ccccc2)CCN(Cc2ccc3c(c2)OCCO3)CC1 | 1% | ? | 0% | 48% | 0% | 4%
CC1(C)CC(N2CCCC2)=CC(=[N+]2CCCCCC2)C1 | 1% | ? | -8% | 10% | 2% | -20%
CCc1ccc(-c2nc(CS(=O)CC(=O)NC3CC3)c(C)o2)cc1 (centres undefined) | -10% | 25% | 4µM* | 1% | 9% | 24%
C=CCc1cc(Cl)ccc1OCCNCCCOC | -3% | -10% | -15% | -3% | -32% | 13µM*
Cc1ccccc1-c1cc2c(nn1)-c1ccccc1C2=O | 4% | 4.1µM* | 40% | -8% | -17% | nt
COc1ccc(CNC(=O)Cc2coc3ccc(C)cc23)cc1 | -2% | nt | -1% | nt | nt | nt
O=C(CCCN1C(=O)/C(=C/c2ccccc2)SC1=S)Nc1ccc(C(=O)O)c(O)c1 | 3% | -22% | -1% | -35% | 1% | ?
CCN(C(=S)Nc1cccnc1)c1ccccc1 | 2% | 3% | 25µM* | -19% | -1% | 93%
CCCCCC(=O)NNC1CC(=O)N(c2cccc(OCC)c2)C1=O (centres undefined) | -1% | 27% | 32µM* | 21% | 1% | ?
CCOC(=O)C(C)n1cnc2c(nnn2Cc2ccc(Cl)cc2)c1=O (centres undefined) | ? | nt | 5% | -4% | 8% | 8.3µM*
COCCCNc1nc2nonc2nc1N1C[C@H]2CC[C@H]1C2 | -5% | -17% | 1% | -8% | 0% | ?
CCCCc1nc(NCc2ccccc2)c(C#N)c2c1COC(C)(C)C2 | -1% | -16% | 0% | -38% | 0% | nt
SMILES | AmpC inh detg | Pf growth 48h | Sm TGR inh | AmpC inh no detg | SARS PLpro yeast | Pf growth 96h
Cc1cc(C)c(OCC(=O)N/N=C/c2ccc3c(c2)OCO3)c(C)c1 | -17% | 10% | 5% | -28% | 5% | 12µM*
CC(C)(C)c1ccccc1NC(=O)c1ccc2c(c1)SC1=NS(=O)(=O)CCN12 | 3% | ? | 0% | -19% | -2% | ?
C=CCn1c(SCC(=O)c2[nH]c(C)c(C(C)=O)c2C)nnc1-c1ccncc1 | -3% | 19% | 1% | -4% | -8% | nt
CN(C)S(=O)(=O)c1ccc(NC(=O)CCNC(=O)c2ccco2)cc1 | 4% | 21% | -1% | -4% | -1% | 9%
CCc1ccc(OCC(=O)Nc2ccncc2)c(Br)c1 | ? | 68% | -3% | -10% | -12% | -17%
COc1cc2ncnc(NCc3ccco3)c2cc1OC | -2% | ? | nt | -18% | 0% | ?
COc1ccc(CNCC(O)(c2ccccc2)c2ccc(F)cc2)cc1 (centres undefined) | -13% | 5.2µM* | -9% | 4% | -1% | ?
N#Cc1c(NCCCO)nc(NCc2ccccc2)c2c1CCN(Cc1ccccc1)C2 | 1% | ? | 6% | 65% | -21% | 10µM*
Cc1ccc(Cn2c(=O)n(CCc3ccccc3)c(=O)c3c(C)c(C)sc32)cc1 | 24% | nt | 5% | nt | nt | nt
O=C(NCC(c1ccco1)S(=O)(=O)c1cccs1)c1ccc(F)c(F)c1 (centres undefined) | 2% | nt | 16µM* | nt | nt | nt
O=C(CSc1nnc(-c2cccs2)n1-c1ccccc1)N1CCCC1 | 2% | 1% | 21% | 27% | -1% | 9.3µM*
Clc1ccc(-c2c[n+](Cc3ccc(Br)cc3)c3n2CCCCC3)cc1 | 3% | 0.41µM* | 5% | 49% | 2% | 0.059µM*
CCOC(=O)c1c(NC(=O)CCS(=O)(=O)c2ccccc2)sc2c1CC(C)(C)NC2(C)C | -6% | -20% | 40µM* | 45% | 0% | ?
COc1ccc(C)cc1Nc1nc(N)c2cc(OC)c(OC)cc2n1 | 2% | 1µM* | 3% | 1% | -1% | 2%
Cc1cccc(CC(=O)NC2CC(=O)N(c3ccccc3)C2)c1 (centres undefined) | -1% | nt | -3% | nt | nt | nt
COc1cccc(C2=CC(c3cccc(OC)c3OC)n3nnnc3N2)c1 (centres undefined) | 3% | 47% | 40µM* | -25% | -8% | ?
CCCN(CC(=O)Nc1ccccc1C)C(=O)CCN1C(=O)c2cccc([N+](=O)[O-])c2C1=O | -8% | 5% | -25% | -8% | 3% | ?
